This is an account of results in PubChem BioAssay AID588342 (National Center for Advancing Translational Sciences (NCATS), 2011).

Screen size: about 360,000 compounds; about 25,000 (6.9%) were called active. Roughly 9% stayed inconclusive and do not appear here. The entries come from a sample that favours actives as a whole. Unmarked numbers belong to inactive results. Calls come from the whole dose curve; as a rule, active = well fitted inhibition curve with a large enough effect; inconclusive = small, poorly fitted or top-dose-only effect; inactive = flat fitted curve, though single readings scatter.
Potency is the fitted concentration of half-maximal effect.

The target in the test is Luciferin 4-monooxygenase (Photinus pyralis) (UniProt P08659). Briefly: qHTS profiling assay for firefly luciferase inhibitor/activator using purifed enzyme and Km concentrations of substrates (counterscreen for miR-21 project).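 For activity change, negative = inhibition: plate controls were vehicle for no effect and reference inhibitor for full effect.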 Note: nearly all actives have a fitted effect of over 55% in size. As to conditions: purified FLuc, luminescence inhibition; series mostly up to 57.5 µM; activity change, negative = inhibition: at the top concentration. The procedure, abridged: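 Purified P. pyralis luciferase, 10 nM final, with Km-level 10 uM D-luciferin and 10 uM ATP in 50 mM Tris acetate pH 7.5, 10 mM Mg acetate, 0.01% Tween-20, 0.05% BSA; 6-point qHTS titration about 60 µM downward; luminescence read.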
Sequence of Luciferin 4-monooxygenase (Photinus pyralis) (P08659 whole entry, looked up): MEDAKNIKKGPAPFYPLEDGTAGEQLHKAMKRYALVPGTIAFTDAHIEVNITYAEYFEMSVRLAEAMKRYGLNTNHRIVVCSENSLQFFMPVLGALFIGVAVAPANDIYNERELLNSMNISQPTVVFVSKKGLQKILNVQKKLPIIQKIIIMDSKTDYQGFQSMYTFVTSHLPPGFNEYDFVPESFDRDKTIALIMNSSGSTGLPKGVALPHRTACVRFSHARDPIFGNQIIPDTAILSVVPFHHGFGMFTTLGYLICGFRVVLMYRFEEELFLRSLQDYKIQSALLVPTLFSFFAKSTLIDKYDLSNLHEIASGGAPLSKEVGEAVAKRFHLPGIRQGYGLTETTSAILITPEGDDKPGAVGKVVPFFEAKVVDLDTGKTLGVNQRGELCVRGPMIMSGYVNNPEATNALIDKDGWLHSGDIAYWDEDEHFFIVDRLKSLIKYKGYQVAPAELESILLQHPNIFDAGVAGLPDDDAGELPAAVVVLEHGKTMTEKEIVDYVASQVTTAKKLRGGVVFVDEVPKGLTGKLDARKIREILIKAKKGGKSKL
(In general: qHTS replaces the single test concentration by a dilution series.)
Consider `Cc1ccc2c(N)c(C(=O)c3ccccc3)sc2n1`, for which the Potency is 21.3 µM (active).

With `O=C(O)c1ccc2c3c(cccc13)C(=O)N(OS(=O)(=O)c1ccccc1)C2=O`, the Potency is 26.9 µM (active).

For the compound `O=C(Nc1ccccc1)N1CCN(C(=O)Nc2ccccc2)CC1`, the “activity change, negative = inhibition” value was 0.646%.

Regarding `Cc1ccc(NC(=O)COC(=O)CN2CCCCCC2=O)c(C)c1`, the “activity change, negative = inhibition” value is 2.69%.

For `Cc1cc(NC(=O)c2cnn3cccnc23)n(-c2ccccc2)n1`, the “activity change, negative = inhibition” value is 3.79%.

As to `COc1cc(/C=N/NC(=S)Nc2cccnc2)cc(OC)c1O`, the Potency was 10.7 µM (active).

For the compound `Cn1c(=O)c2c(-c3ccccc3Br)n(Cc3ccccc3)cc2n(C)c1=O`, the “activity change, negative = inhibition” value was 0.343%.

Consider `CCc1cccc(NC(=O)Cn2nc(CC)n3c(cc4cc(C)ccc43)c2=O)c1`, for which the “activity change, negative = inhibition” value was 4.75%.

Turning to `CCOc1ccccc1NC(=O)C1=C(C)Nc2ncnn2C1c1ccc(NC(C)=O)cc1` (configuration not stated), the “activity change, negative = inhibition” value was -2.67%.

With `O=C(NCc1ccco1)C(=O)c1cn(CC(=O)N2CCCCCC2)c2ccccc12`, the “activity change, negative = inhibition” value is -6.85%.

For the compound `Cc1c(NC(=O)c2cccnc2)c(=O)n(-c2ccccc2)n1C`, the “activity change, negative = inhibition” value was 0.783%.

In the case of `O=C(Nn1cnc2ccccc2c1=O)c1ccc([N+](=O)[O-])cc1Cl`, the “activity change, negative = inhibition” value is -16.3%.

`CCC(=O)N1c2ccccc2CC1C(=O)N1CCN(c2ccccc2F)CC1` (configuration not stated): the “activity change, negative = inhibition” value is -2.51%.

As to `CCN(CC)CCNC(=O)c1ccc(NC(=O)c2cc(-c3ccncc3)nc3ccccc23)cc1`, the “activity change, negative = inhibition” value was -1.21%.

Regarding `CN(C)c1ccc(/C=N/NC(=O)c2ccc(Cn3cc(Br)cn3)o2)cc1`, the Potency was 9.53 µM (active).

Regarding `O=C(NN=C1CCC(=NNC(=O)c2cccnc2)CC1)c1cccnc1`, the “activity change, negative = inhibition” value is 2.4%.

For `CCc1ccccc1NC(=O)c1cnn(-c2ccc(F)cc2)c1C1CCNCC1`, the “activity change, negative = inhibition” value is -0.346%.

In the case of `Cc1cccc(C)c1Nc1nnc(SCC(=O)Nc2sccc2C#N)s1`, the “activity change, negative = inhibition” value is -3.48%.

Consider `Cc1ccc(-n2c(SCC(=O)Nc3ccc4c(c3)OCO4)nnc2-c2ccoc2C)cc1`, for which the “activity change, negative = inhibition” value was -0.842%.

As to `CC(=O)c1sc(N)nc1C`, the “activity change, negative = inhibition” value was 2.76%.

For `CCOC(=O)c1ccc(NC(=O)CNC(=O)c2ccco2)cc1`, the “activity change, negative = inhibition” value is 0.021%.

As for `C/C(N)=C(/C#N)C(=O)COC(=O)C1=NN(c2ccccc2)C(=O)CC1`, the “activity change, negative = inhibition” value is 3.91%.

With `Cc1cccc(OCC(=O)Nc2ccccc2F)c1`, the Potency was 21.3 µM (active).

Consider `CCOCCCn1c(SCC(=O)Nc2ccc(CC)cc2)nc2ccccc2c1=O`, for which the “activity change, negative = inhibition” value is -1.15%.

Regarding `CCCOc1ccc(C(=O)Nc2ccc3oc(-c4cccc(Cl)c4Cl)nc3c2)cc1`, the “activity change, negative = inhibition” value was -4.27%.

As for `Cc1ccc(NC(=O)c2cccc(S(=O)(=O)N3CCCc4ccccc43)c2)nc1`, the “activity change, negative = inhibition” value is 0.271%.

Consider `S=C(Nc1cccc(Br)c1)N1CCn2cccc2C1c1cccnc1` (configuration not stated), for which the “activity change, negative = inhibition” value was 1.23%.

Turning to `CCNC(=O)c1cccc(NC(=O)C2CC(=O)N(CCc3ccccc3)C2)c1` (configuration not stated), the “activity change, negative = inhibition” value is -1.73%.

Turning to `CCc1ccc(NC(=O)CCCc2nnc3n(CCCOC)c(=O)c4sccc4n23)cc1`, the “activity change, negative = inhibition” value is -0.673%.

For the compound `O=c1c2c(ncn1Cc1ccccc1)nc1n2CCC1`, the “activity change, negative = inhibition” value is 3.35%.

In the case of `CCC(=O)c1cc(F)ccc1OCC(=O)Nc1ccc2c(c1)OCCO2`, the “activity change, negative = inhibition” value is -1.51%.

Consider `Cc1ccccc1CNC(=O)c1ccc(NC(=O)N2CCCCc3ccccc32)cc1`, for which the “activity change, negative = inhibition” value is -4.31%.

`CC(CO)N1CCS(=O)(=O)CC1` (configuration not stated): the “activity change, negative = inhibition” value was 5.19%.

On to `Cc1ccc(-c2cc(C(=O)NCc3cn(C)nc3C)c3cc(Br)ccc3n2)cc1`, for which the Potency was 1.9 µM (active).

In the case of `COc1ccccc1N1CCN(C(=O)c2cn(-c3ccccc3)nc2-c2cccnc2)CC1`, the Potency was 9.53 µM (active).

Turning to `CCc1ccccc1N(C)C(=O)C1CCCN(c2ncnc3onc(-c4ccc(F)cc4)c23)C1` (configuration not stated), the “activity change, negative = inhibition” value was 4.45%.

In the case of `CC1=C(c2ccc(F)cc2)S(=O)(=O)N=C1N1CCC(C(=O)NCCc2ccccc2C)CC1`, the “activity change, negative = inhibition” value is 4.64%.

For `CCCN(CCC)C(=O)Cn1c(=O)n(-c2ccc(Cl)cc2)c(=O)c2c3c(sc21)CCCCC3`, the “activity change, negative = inhibition” value was 4.78%.

Regarding `Cc1cccc(C(=O)OCC(=O)Nc2ccc(F)cc2)c1`, the “activity change, negative = inhibition” value is -4.32%.

With `COc1cc2ccccc2cc1C(=O)Nc1nc(C)c(C(C)=O)s1`, the Potency is 4.78 µM (active).

Regarding `COc1ccc(NC(=O)C2CCCN(S(=O)(=O)c3c(C)[nH]c(=O)[nH]c3=O)C2)c(OC)c1` (configuration not stated), the “activity change, negative = inhibition” value is 0.23%.

Regarding `CC(C)(C)c1ccc(/C=C2\Oc3c(ccc(O)c3CN3CCN(CCO)CC3)C2=O)cc1`, the “activity change, negative = inhibition” value is -7.13%.

For `CN(C)C(CNC(=O)c1cccc(C#N)c1)c1ccco1` (configuration not stated), the “activity change, negative = inhibition” value is -2.34%.

With `Cc1cc(C(=O)CCl)c(C)n1CC1COc2ccccc2O1` (configuration not stated), the “activity change, negative = inhibition” value is -10.4%.

In the case of `COc1ccc(/C=C/C(=O)N2CCCC2)cc1OC`, the “activity change, negative = inhibition” value was -4.89%.

Regarding `COc1cccc(-c2nc(S(=O)(=O)c3ccc(C)cc3)c(NCc3ccccc3)o2)c1`, the “activity change, negative = inhibition” value is 3.23%.

As for `C[C@H](OC(=O)n1ccnc1)[C@@H]1O[C@@]2(C)CCC[C@@H]1O2`, the “activity change, negative = inhibition” value was -2.13%.

With `O=C(/C=C/c1ccc(F)cc1)NCCNC(=O)/C=C/c1ccc(F)cc1`, the “activity change, negative = inhibition” value was 0.42%.

In the case of `O=C(Nc1ccc(N2CCOCC2)cc1)c1ccc(-c2ccccc2[N+](=O)[O-])o1`, the Potency is 3.38 µM (active).

For `CN1CCN(C2(CNC(=O)COc3ccc(C(C)(C)C)cc3)CCCCC2)CC1`, the “activity change, negative = inhibition” value was -0.665%.

For the compound `CCC1CCC2(CC1)NC(=O)N(CC(=O)Nc1ccc(OC)cc1)C2=O` (configuration not stated), the “activity change, negative = inhibition” value is 0.329%.

In the case of `CCOC(=O)c1sc(NC(=O)c2ccncc2)nc1C`, the Potency is 19 µM (active).
